Inconclusive results are not listed. The source made the active and inactive calls. Calls come from the whole dose curve; as a rule, active = well fitted curve in the direction sought with a large enough effect; inconclusive = small, poorly fitted or top-dose-only effect, or another doubt; inactive = no such curve, though single readings can be large; an effect the other way counts as inactive or inconclusive.
What was measured:
[1] = Cellular Toxicity (caspase-3) Mesangial (AID 660); conditions: mesangial cells, normalized: DMSO 0%, 100 µM tamoxifen 100%; at 91.7 µM (top of the series);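 note: combined caspase 3 and 7 activity read by Caspase-Glo luminescence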
Procedure, shortened: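 Mesangial cells, 1000/well, 5 h settle at 37 °C; compound 16 h, 37 °C; Caspase-Glo 3/7 reagent 20 min RT; luminescence. Norm.: DMSO = 0%, tamoxifen 100 uM = 100%. AC50, Hill fit.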

[2] = Cellular Toxicity (caspase-3) SK-N-SH (AID 661);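 note: 0% = DMSO basal and 100% = 10 µM staurosporine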
Procedure, shortened: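 Human neuroblastoma SK-N-SH, 1500 cells/well, 5 hr pre-incubation, then compound 16 hr, 37 °C. Caspase-Glo 3/7 reagent, 1 hr RT, luminescence. Norm. to DMSO/10 uM staurosporine; Hill-fit AC50.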

[3] = Cellular Toxicity (caspase-3) H-4-II-E (AID 663); conditions: H-4-II-E rat hepatoma, scaled: DMSO 0%, 100 µM tamoxifen 100%; at 92.2 µM (top of the series)
Procedure, shortened: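 Rat hepatoma H-4-II-E cells (1500/well) plated 5 hr, then exposed to compound titrations for 16 hr at 37 °C. Caspase-Glo 3/7 luminescence read after 20 min at RT; data normalized to DMSO and 100 uM tamoxifen, AC50 from Hill fits.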

[4] = Cellular Toxicity (caspase-3) Hek293 (AID 664); conditions: HEK293 caspase-3 activation, DMSO = 0%, 100 µM tamoxifen = 100%; at 92.2 µM (top of the series);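 note: cells exposed to compound for 16 h at 37 °C before readout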
Procedure, shortened: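 Cells plated, 5 hr at 37 °C; compounds added; 16 hr at 37 °C; Caspase-Glo 3/7 reagent, 20 min RT; luminescence read. Activation expressed relative to DMSO and 100 uM tamoxifen, AC50 by Hill model.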

[5] = Cellular Toxicity (caspase-3) N2a (AID 665);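 note: compound exposure lasted 16 h at 37 °C before readout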
Procedure, shortened: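 N2a cells, 1500/well, 5 h settle at 37 °C; cpd 16 h, 37 °C; Caspase-Glo 3/7, 1 h RT; luminescence. Norm: DMSO = 0, 10 uM staurosporine = 100%. AC50, Hill fit.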

[6] = Cellular Toxicity (caspase-3) Renal Proximal Tubule (AID 667); conditions: Potency: caspase-3 activation;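 note: cells exposed to compound for 16 hours at 37 °C before detection; 0% = DMSO basal and 100% = 10 µM staurosporine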
Procedure, shortened: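 Freshly isolated primary rat kidney proximal tubule cells, 1000/well, treated 16 hr at 37 °C, then Caspase-Glo 3/7 luminescence after 1 hr. Normalized to DMSO and 10 uM staurosporine; AC50 from Hill fit.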

[7] = target: Cytochrome P450 3A4 (Homo sapiens) (UniProt P08684); assay: qHTS Assay for Inhibitors and Substrates of Cytochrome P450 3A4 (AID 884); note: % is set by controls: 0 for no effect and ±100 for the full control effect; nearly all actives have a fitted effect of over 50% in size
Chain of Cytochrome P450 3A4 (Homo sapiens) (P08684 whole entry, looked up): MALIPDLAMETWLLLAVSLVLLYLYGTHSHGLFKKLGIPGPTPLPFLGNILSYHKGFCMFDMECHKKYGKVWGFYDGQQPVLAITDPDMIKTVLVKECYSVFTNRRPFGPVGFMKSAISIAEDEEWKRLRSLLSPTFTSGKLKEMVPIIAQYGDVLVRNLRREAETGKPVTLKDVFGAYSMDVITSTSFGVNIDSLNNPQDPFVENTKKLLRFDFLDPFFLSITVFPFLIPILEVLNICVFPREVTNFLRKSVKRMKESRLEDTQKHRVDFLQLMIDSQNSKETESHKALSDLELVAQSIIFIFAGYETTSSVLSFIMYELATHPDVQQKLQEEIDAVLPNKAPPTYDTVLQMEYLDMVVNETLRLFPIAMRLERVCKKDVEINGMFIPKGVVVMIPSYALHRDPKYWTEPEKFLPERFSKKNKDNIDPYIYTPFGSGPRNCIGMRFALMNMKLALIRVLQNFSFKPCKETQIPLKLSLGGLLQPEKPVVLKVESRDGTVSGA
Procedure, shortened: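 20 nM human CYP3A4 with 25 uM Luciferin-PPXE (at KM) in 200 mM KPO4, preincubated 10 min with compound; NADPH regeneration started a 60 min RT reaction. Luciferin detected by luminescence, normalized to 57 uM ketoconazole as full inhibition.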

[8] = Cell Viability - LYMP2-001 (AID 921);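 note: 0% = DMSO only and full inhibition = tetraoctylammonium bromide control wells; nearly all actives have a fitted effect of over 70% in size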
Procedure, shortened: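 Human lymphoblastoid LYMP2-001 cells, 2500 per well, in complete medium, treated 24 h at 37 C. Viability from cellular ATP by CellTiter-Glo luminescence; AC50 from Hill-equation fits of qHTS concentration-response.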

[9] = MultiTox-Fluor Cytotoxicity Assay - LYMP1-001 - Dead Cells (AID 946)
Procedure, shortened: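 In this qHTS, 15 uM tetraoctylammonium bromide defined 100% and DMSO defined basal activity. Lymphoblastoid cells (LYMP1-001, 2500 per well) received compound for 16 hr at 37 C before a fluorogenic dead-cell substrate readout at 485/520 nm.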

[10] = MultiTox-Fluor Cytotoxicity Assay - LYMP1-001 - Live Cells (AID 947);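 note: 0% = DMSO only and full inhibition = tetraoctylammonium bromide control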
[11] = Cell Viability - LYMP1-002 - Assay at 16 hr (AID 948);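 note: 0% = DMSO alone and full effect = 92 µM tetraoctylammonium bromide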
Procedure, shortened: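 LYMP1-002 human lymphoblastoid cells, 2500/well, were treated with compounds for 16 hr at 37 C in complete medium. Viability was read as intracellular ATP by CellTiter-Glo luminescence, and AC50 was derived from a Hill fit to concentration-response data.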

[12] = MultiTox-Fluor Cytotoxicity Assay - LYMP1-002 - Live Cells (AID 955); note: % is set by controls: 0 for no effect and ±100 for the full control effect
Procedure, shortened: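 Read-out is live-cell protease activity (cell-permeant GF-AFC substrate, fluorescence Ex/Em=405/510), where a decrease indicates acute toxicity. Human lymphoblastoid cells were treated 16 hours at 37 C in a concentration series, and AC50 values came from standard Hill modelling.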

[13] = MultiTox-Fluor Cytotoxicity Assay - LYMP1-002 - Dead Cells (AID 960); note: nearly all actives have a fitted effect of over 60% in size
Procedure, shortened: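 LYMP1-002 cells 2500/well; 5 hr 37 C pre-incubation; compound 16 hr 37 C; MultiTox-Fluor reagent 60 min RT; dead-cell fluor Ex/Em 485/520. Norm. to DMSO (0%) vs 15 uM tetraoctylammonium bromide (100%); Hill AC50.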

[14] = MultiTox-Fluor Cytotoxicity Assay - LYMP1-003 - Dead Cells (AID 961); note: nearly all actives have a fitted effect of over 70% in size
Procedure, shortened: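 Acute toxicity is scored as increased dead-cell protease activity in human lymphoblastoid LYMP1-003 cells after 16 h compound exposure in complete culture medium. Activity is normalized to DMSO basal and 15 uM tetraoctylammonium bromide as full response.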

[15] = MultiTox-Fluor Cytotoxicity Assay - LYMP1-003 - Live Cells (AID 962);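 note: 0% = DMSO only and full loss = 92 µM tetraoctylammonium bromide; cytotoxic hits lower the live-cell protease signal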
Procedure, shortened: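 qHTS, 1536-well; 2500 cells/well LYMP1-003; 5 hr 37 C settle; cpd 16 hr 37 C; MultiTox-Fluor reagent 60 min RT; live-cell protease fluor. 405/510; Hill-fit AC50; tetraoctylammonium bromide pos. ctrl.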

[16] = Cell Viability - LYMP1-003 - Assay at 24 hr (AID 963);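 note: plate controls were DMSO only for no effect and tetraoctylammonium bromide positive control for full effect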
Procedure, shortened: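 Cells seeded at 2500/well, 5 hr at 37 C; compounds added; 24 hr at 37 C; CellTiter-Glo added, 30 min room temperature; luminescence read. Decrease in ATP taken as cytotoxicity, AC50 from Hill modelling.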

[17] = Cell Viability - LYMP1-003 - Assay at 40 hr (AID 964); note: % is set by controls: 0 for no effect and ±100 for the full control effect; nearly all actives have a fitted effect of over 60% in size
Procedure, shortened: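 Cells were seeded at 2500 per well and incubated 5 hr at 37 C. Compounds were added across a concentration series and left 40 hr at 37 C. CellTiter-Glo was added for 30 min at room temperature before luminescence reading.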

[18] = Cell Viability - LYMP2-003 (AID 965);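 note: cells exposed to compounds for 24 h before reading; 0% = DMSO only and full effect = 92 µM tetraoctylammonium bromide; nearly all actives have a fitted effect of over 50% in size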
Procedure, shortened: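 Human lymphoblastoid LYMP2-003 cells, 2500/well, exposed to compounds for 24 h at 37 C in complete medium. Viability read as intracellular ATP by CellTiter-Glo luminescence; AC50 from Hill-equation fits of qHTS concentration-response data.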

[19] = Cell Viability - LYMP2-004 (AID 966);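 note: plate controls were DMSO only for no effect and tetraoctylammonium bromide control for full effect; nearly all actives have a fitted effect of over 65% in size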
Procedure, shortened: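 Cells seeded 2500/well, rested 5 hr at 37 C, dosed across a concentration series, incubated 24 hr at 37 C, then CellTiter-Glo added for 30 min at room temperature and luminescence read. Hill fitting gave AC50.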

[20] = Cellular Toxicity (caspase-3) NIH 3T3 (AID 666);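 note: caspase signal read after 16 h compound exposure; 0% = DMSO basal and 100% = 100 µM tamoxifen stimulation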
Procedure, shortened: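 Luminescence from aminoluciferin released by caspase-3/7 cleavage of a peptide substrate served as read-out. Mouse fibroblast NIH 3T3 cells were exposed to compounds over a concentration range for 16 hours, and AC50 values came from standard Hill modelling.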

Nc1cccc(O)c1
inactive: caspase-3 activation [1] 0.168% | outcome [2] | caspase-3 activation [3] -0.484% | caspase-3 activation [4] 1.1% | outcome [5] | Potency [6] | Potency [7] | Potency [8] | outcome [9] | outcome [10] | outcome [11] | outcome [12] | outcome [13] | Potency [14] | Potency [15] | Potency [16] | Potency [17] | Potency [18] | Potency [19]

CC(O)CC(C)O (centres undefined)
inactive: caspase-3 activation [1] 0.0132% | outcome [2] | caspase-3 activation [3] 1.09% | caspase-3 activation [4] -0.296% | outcome [5] | Potency [6] | Potency [7] | Potency [8] | outcome [9] | outcome [10] | outcome [11] | outcome [12] | Potency [14] | Potency [15] | Potency [16] | Potency [17] | Potency [18] | Potency [19]

O=C(O)c1ccccc1Cl
inactive: caspase-3 activation [1] -0.834% | outcome [2] | caspase-3 activation [3] 0.73% | caspase-3 activation [4] -0.14% | outcome [5] | Potency [7] | Potency [8] | outcome [9] | outcome [11] | outcome [12] | outcome [13] | Potency [14] | Potency [15] | Potency [16] | Potency [17] | Potency [18] | Potency [19]

O=[N+]([O-])c1ccccc1CCO
inactive: caspase-3 activation [1] -1.29% | outcome [2] | caspase-3 activation [3] 1.12% | caspase-3 activation [4] -0.925% | outcome [5] | Potency [6] | Potency [7] | Potency [8] | outcome [9] | outcome [11] | outcome [12] | outcome [13] | Potency [14] | Potency [15] | Potency [16] | Potency [17] | Potency [18] | Potency [19]

ClCCl
inactive: caspase-3 activation [1] -1.27% | outcome [2] | caspase-3 activation [3] -0.724% | caspase-3 activation [4] 1.14% | outcome [5] | Potency [6] | Potency [7] | Potency [8] | outcome [9] | outcome [10] | outcome [11] | outcome [12] | outcome [13] | Potency [14] | Potency [15] | Potency [16] | Potency [17] | Potency [18]

Cc1cccc(C(=O)O)c1
inactive: caspase-3 activation [1] -1.17% | outcome [2] | caspase-3 activation [3] -1.62% | caspase-3 activation [4] -3.34% | outcome [5] | Potency [6] | Potency [7] | Potency [8] | outcome [9] | outcome [11] | outcome [12] | outcome [13] | Potency [14] | Potency [15] | Potency [16] | Potency [17] | Potency [18] | Potency [19]

Nc1nc(CC(=O)O)cs1
inactive: caspase-3 activation [1] 0.647% | outcome [2] | caspase-3 activation [3] 0.956% | caspase-3 activation [4] -1.7% | outcome [5] | Potency [6] | Potency [7] | Potency [8] | outcome [9] | outcome [11] | outcome [12] | outcome [13] | Potency [14] | Potency [15] | Potency [16] | Potency [17] | Potency [18] | Potency [19]

C=C(C)C(=O)OCCCCCC
inactive: caspase-3 activation [1] 0.76% | outcome [2] | caspase-3 activation [3] 0.664% | caspase-3 activation [4] -0.643% | outcome [5] | Potency [7] | Potency [8] | outcome [9] | outcome [11] | outcome [12] | outcome [13] | Potency [15] | Potency [16] | Potency [17] | Potency [18] | Potency [19]

NC(N)=S
inactive: caspase-3 activation [1] -0.0158% | outcome [2] | caspase-3 activation [3] 1.67% | caspase-3 activation [4] -1.2% | outcome [20] | Potency [6] | Potency [7] | Potency [8] | outcome [9] | outcome [10] | outcome [11] | outcome [12] | outcome [13] | Potency [14] | Potency [15] | Potency [16] | Potency [17] | Potency [18] | Potency [19]

CC1CCC2CC1C2(C)C (centres undefined)
inactive: caspase-3 activation [1] 0.29% | outcome [2] | caspase-3 activation [3] 1.27% | caspase-3 activation [4] -2.62% | outcome [5] | Potency [6] | Potency [7] | Potency [8] | outcome [9] | outcome [10] | outcome [11] | outcome [12] | outcome [13] | Potency [14] | Potency [15] | Potency [16] | Potency [17] | Potency [18]

O=[N+]([O-])c1ccc(Cl)cc1Cl
inactive: caspase-3 activation [1] 0.652% | outcome [2] | caspase-3 activation [3] 1.21% | caspase-3 activation [4] 1.91% | outcome [5] | Potency [7] | Potency [8] | outcome [9] | outcome [10] | outcome [11] | outcome [12] | outcome [13] | Potency [14] | Potency [15] | Potency [16] | Potency [17] | Potency [19]

C=CCCCC
inactive: caspase-3 activation [1] -0.265% | outcome [2] | caspase-3 activation [3] 0.498% | caspase-3 activation [4] 1.21% | outcome [5] | Potency [6] | Potency [7] | Potency [8] | outcome [9] | outcome [10] | outcome [11] | outcome [12] | outcome [13] | Potency [14] | Potency [15] | Potency [16] | Potency [17] | Potency [18] | Potency [19]

CC(C)(C)c1ccc(OCC2CO2)cc1 (centres undefined)
inactive: caspase-3 activation [1] 1.34% | outcome [2] | caspase-3 activation [3] 0.475% | caspase-3 activation [4] -2.1% | outcome [5] | Potency [6] | Potency [7] | Potency [8] | outcome [9] | outcome [10] | outcome [11] | outcome [12] | outcome [13] | Potency [14] | Potency [15] | Potency [16] | Potency [17] | Potency [18] | Potency [19]

Reference: PubChem BioAssay (NCATS)
